FBA Mtb inh – inhibitors of M. tuberculosis fructose-bisphosphate aldolase; 2.3% of 360,000 active; P9WQA3; inhibition, % at 1 µM; purified M. tuberculosis FBA, fluorescence read-out; in the data active = inhibition above about 27%
Rv3671c protease – inhibitors of M. tuberculosis serine protease Rv3671c; P9WHR9; inhibition, % at 5.96 µM; 0.048% of 320,000 active; AID 2606; in the data active = inhibition above about 38%;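 note: extracellular domain of Rv3671c used as enzyme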
UGM FP inh – blocks M. tuberculosis UGM enzyme; purified UGM, fluorescence polarization probe displacement; inhibition, % at 10 µM; 0.06% of 320,000 active; AID 504406; in the data active = inhibition above about 10%, passing the limit was not always enough
Target sequence (P9WIQ1 whole entry, looked up): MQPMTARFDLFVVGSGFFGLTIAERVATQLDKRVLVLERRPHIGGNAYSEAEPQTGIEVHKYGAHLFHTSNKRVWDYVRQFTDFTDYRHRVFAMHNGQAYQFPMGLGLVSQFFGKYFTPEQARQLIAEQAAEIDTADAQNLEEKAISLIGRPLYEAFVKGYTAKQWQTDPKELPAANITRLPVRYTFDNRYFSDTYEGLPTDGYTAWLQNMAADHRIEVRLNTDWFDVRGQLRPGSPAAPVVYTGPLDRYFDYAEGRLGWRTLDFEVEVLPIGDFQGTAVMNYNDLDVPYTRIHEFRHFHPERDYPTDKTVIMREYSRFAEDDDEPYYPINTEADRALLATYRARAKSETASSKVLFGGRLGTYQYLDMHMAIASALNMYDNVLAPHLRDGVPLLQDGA
RecA splice inh – blocks M. tuberculosis RecA intein splicing; cell-free RecA intein splicing, fluorescence; inhibition, % (no concentration beside the values); P9WHJ3; 0.75% of 290,000 active; in the data active = inhibition above about 30%
GDH-TPI inh – inhibits GDH-TPI coupling enzymes, artifact for Mtb FBA screen; GDH-TPI coupled enzyme counterscreen, NADH absorbance; 1.2% of 360,000 active; AID 588335; inhibition, % at 4.8 µM; in the data active = inhibition above about 30%
Mtb bLac sens – beta-lactam sensitization of Mtb H37Rv. M. tuberculosis H37Rv growth with meropenem, percent inhibition. inhibition, % at 25 µM. 0.27% of 330,000 active; call rule not given here;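 note: growth measured after seven days incubation then overnight dye step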
Each line names hits and unclear results; the compound was inactive in the other large screens. The list is not random: actives were taken first. Their share in the collection is about 4%.

COc1ccc(-n2ncc3c2CC(C)(C)CC3NC(=O)C2=CC(=O)CC(C)(C)O2)cc1 (stereo not given)	FBA Mtb inh 152.8
Cc1cc2c(cc1C)N(C(=O)CSC1=NCCS1)C(C)(C)c1ssc(=S)c1-2	Mtb bLac sens inconclusive
CCOC(=O)C[n+]1ccc2c([nH]c3ccccc32)c1C	FBA Mtb inh 134.9
O=C(c1ccncc1)c1ccc(NS(=O)(=O)c2ccc(Br)s2)cc1	GDH-TPI inh 39
Cc1ccc(N=C2NC(=O)/C(=C/c3cccnc3)S2)c(C)c1	GDH-TPI inh 33
Cc1ccc2nc(-c3ccc(N4C(=NC(=O)CCC(=O)O)SC5CS(=O)(=O)CC54)cc3)sc2c1 (stereo not given)	FBA Mtb inh 66.1
COc1cccc(/C=N/Nc2nn3cnnc3c3ccccc23)c1O	GDH-TPI inh 32
O=C1C=C(c2ccoc2)N2CCC[C@H]2C1	GDH-TPI inh 38.8 (no result: RecA splice inh)
CN(C(=O)c1cccc(COc2ccc(Cl)cc2Cl)c1)c1ccccc1	RecA splice inh 35
CCN1CCN(S(=O)(=O)c2cc(OCC(=O)NC3CCCCC3)c(C)cc2Cl)CC1	GDH-TPI inh 52
COc1cc2oc(=O)ccc2cc1-c1c(OC)ccc2ccc(=O)oc12	GDH-TPI inh 35 (no result: UGM FP inh, RecA splice inh)
COc1ccc(-n2c(C)cc(C(=O)CCl)c2C)cc1	RecA splice inh 34
Cc1ccc2nc(-c3ccco3)c(Nc3ccccc3)n2c1	FBA Mtb inh 192
Cc1c(C)c2ccc(OCC(=O)Nc3ccccn3)cc2oc1=O	none
O=C(Nc1cccc(F)c1)/C(=C\c1ccco1)NC(=O)c1ccco1	GDH-TPI inh 38.8
Cc1cc(/C=C(\C#N)C(N)=O)c(C)n1-c1ccc(N2CCOCC2)c([N+](=O)[O-])c1	GDH-TPI inh 38
COc1ccc(/C=C(/C#N)C(=O)Nc2cccc(C)c2C)cc1C(=O)O	GDH-TPI inh 37
Cc1ccc(/C=c2\sc3n(c2=O)CN(c2cccc(Br)c2)CN=3)o1	none
CCc1cc(C(=O)NCC(c2cccs2)N2CCOCC2)sc1C (stereo not given)	none
CSc1ccc(/C=N/n2nnnc2N)cc1	GDH-TPI inh 43
CC1CN(C=O)CC(C)N1CCN1C(C)CN(C=O)CC1C (stereo not given)	none (no result: Rv3671c protease, UGM FP inh, RecA splice inh, Mtb bLac sens)
Cc1ccc(-c2cc(-c3ccccc3)nc(Cl)n2)cc1	none
COc1ccc(/C=C/c2cc(C(=O)O)c3ccccc3n2)cc1	GDH-TPI inh 32
COC(=O)c1ccc2c(=O)n(CCCCCC(=O)NC(C)C)c(=O)[nH]c2c1	none
Cc1oc2ccc(OC(=O)N(C)C)cc2c1C(=O)OC(C)C	none
CCN(CC)CCNC(=O)c1ccc(NC(=O)/C=C/c2ccc3ccccc3n2)cc1	none (no result: Rv3671c protease)
Cc1cc(OCC(=O)NCc2ccc(S(N)(=O)=O)cc2)c2c3c(c(=O)oc2c1)CCC3	FBA Mtb inh 40
CCCCCC(=O)N1C[C@H](O)[C@@H](n2cc(-c3ccc(F)cc3)nn2)C[C@@H]1c1ccc(OC)cc1	none (no result: Rv3671c protease, UGM FP inh, RecA splice inh, Mtb bLac sens)
CCOCCCN(C(=O)c1snc(C(N)=O)c1N)C(C(=O)NCCC(C)C)c1ccc(Cl)cc1 (stereo not given)	none
C=CCSc1nnc(NC(=O)CCN2C(=O)C3CC=CCC3C2=O)s1 (stereo not given)	none (no result: RecA splice inh)
O=C(N/N=C/c1ccc([N+](=O)[O-])cc1)c1ccc(NS(=O)(=O)c2cccs2)cc1	GDH-TPI inh 41 (no result: RecA splice inh)
CCN(CC)c1c([N+](=O)[O-])c(=O)n(C)c2ccccc12	none
CCN1C(=O)c2cccc3c(N)ccc(c23)C1=O	UGM FP inh 37
Cc1cc(C)cc(NC(=O)CS(=O)(=O)c2cccc3nsnc23)c1	none
COc1ccc(C(O)c2nc(-c3cccc(NC(C)=O)c3)cs2)cc1 (stereo not given)	none (no result: Rv3671c protease, UGM FP inh, RecA splice inh, Mtb bLac sens)
CCN(c1ccc(C)cc1)S(=O)(=O)c1nnc(NC(=O)c2ccco2)s1	GDH-TPI inh 41
Cc1ccc(S(=O)(=O)N2CCCCC2)cc1C(=O)N1CCCCCC1	none (no result: RecA splice inh)
COc1ccccc1N=c1oc2cc(O)ccc2cc1C(=O)NCC1CCCO1 (stereo not given)	FBA Mtb inh active, Mtb bLac sens inconclusive
CC(CC(=O)Nc1ccc2c(c1)c(=O)n(C)n2Cc1ccc(F)cc1)c1ccccc1 (stereo not given)	FBA Mtb inh 130 (no result: Rv3671c protease, UGM FP inh, RecA splice inh, Mtb bLac sens)
O=C(/C=C/NCc1cccnc1)c1ccc(-c2ccccc2)cc1	GDH-TPI inh 36
Cc1nccn1-c1c([N+](=O)[O-])c(=O)n(C)c2ccccc12	RecA splice inh 44.8
Cc1c(C)c2c(OCC(=O)N3CCC[C@H]3C(=O)O)cc3c(c2oc1=O)CCC(C)(C)O3	FBA Mtb inh active
CCc1ccc2oc(-c3ccc(OC)cc3)cc(=Nc3cccc(C(=O)O)c3)c2c1	FBA Mtb inh active
N#Cc1nc(-c2ccc(F)cc2)oc1NCCCn1ccnc1	none (no result: FBA Mtb inh, GDH-TPI inh)
O=C(Cc1cccs1)Nc1ccc(-c2nnc(-c3ccccc3)o2)cc1	none
O=c1c2ccccc2nc(/C=C/c2ccccc2)n1CCCO	GDH-TPI inh 35
CCOC(=O)c1sc(NC(=O)CSc2n[nH]c(-c3ccccc3)n2)c(C#N)c1C	GDH-TPI inh 32.8
CC(C)c1cc(NCCOCCO)n2c(nc3ccccc32)c1C#N	FBA Mtb inh active
CC(C)(C)c1ccc(CC(=O)N2CCC2(C)C(=O)O)cc1 (stereo not given)	none (no result: Rv3671c protease, UGM FP inh, RecA splice inh, Mtb bLac sens)
O=C(CN1CCCC1)N/N=C/c1c(O)ccc2ccccc12	none
O=C(CNC(=O)c1ccco1)N/N=C/c1ccc(O)cc1O	none
CCNC(=O)Nc1ccc2c(c1)c(=O)n(C)n2Cc1ccc(Cl)cc1	FBA Mtb inh active (no result: Rv3671c protease, UGM FP inh, RecA splice inh, Mtb bLac sens)
O=C(NCCOc1ccc(Cl)cc1)c1ccco1	none
O=C(Nc1ccc([N+](=O)[O-])cc1)N1CCCCCC1	none
Cc1ccc2nc(N3C(=O)C(O)=C(C(=O)c4ccc(C)o4)C3c3ccc(O)cc3)sc2c1 (stereo not given)	none (no result: RecA splice inh)
COc1ccc(OC)c(-c2nnc3n2N=C(c2ccc(OC)c(OC)c2)CS3)c1	GDH-TPI inh 34 (no result: RecA splice inh)
COc1cc(C=NNC(=O)c2ccccc2NS(=O)(=O)c2cccs2)cc(OC)c1O	none (no result: RecA splice inh)
Brc1ccc(/C=N/n2cnnc2)s1	none
CC(C)CCN1CCN(C2CSCCSC2)CC1CCO (stereo not given)	none
COc1ccc(/C=C/C(=O)Nc2c(C(=O)O)[nH]c3ccccc23)cc1OC	GDH-TPI inh 31
O=C(Nc1ccc(C(=O)O)cc1)/C(=C\c1ccco1)NC(=O)c1ccc(Br)cc1	GDH-TPI inh 40.2 (no result: Rv3671c protease, UGM FP inh, RecA splice inh, Mtb bLac sens)
CCOc1cccc(C2/C(=C(/O)c3ccc4c(c3)CC(C)O4)C(=O)C(=O)N2CCCn2ccnc2)c1 (stereo not given)	none
O=C1C=C(N2CC2)c2ccccc2C1=O	none (no result: Rv3671c protease, UGM FP inh, RecA splice inh, Mtb bLac sens)
COc1ccc(/C=C/C(=O)Nc2ccc3nc4n(c(=O)c3c2)CCCC4)cc1OC	GDH-TPI inh 36
O=C(Nc1ccccc1)Nc1cnccn1	none
Cc1ccc(C(=O)c2ccccc2C(=O)OCC(=O)N2C(C)CCCC2C)cc1 (stereo not given)	none (no result: RecA splice inh)
